The list is not random: actives were taken first. Their share in the collection is about 2.9%.
A549 viability: kills or reduces viability of A549 cells in Nrf2 counter-screen; 0.16% of 390,000 active; A549 ARE-Fluc cells, CellTiter-Fluor viability, 18-24 h; Potency, µM (top dose mostly 46 µM), for inactives: at the highest dose activity change, negative = cytotoxicity, actives largely listed as inhibitors; further: on the % scale 0 is the no-effect control and ±100 the full control effect
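A549 ARE-Fluc cells in 5% FBS OPTI-MEM, 5000 cells/well, rested 2 h then exposed to compounds in concentration-response for 18-24 h at 37 °C. Viability by CellTiter-Fluor fluorescence (Ex 405/Em 525) after 30 min; luciferase luminescence (BugLite, 15 min, RT) read afterwards.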
ATXN viability: viability counter-screen for ATXN expression inhibitors; S2 cells (HEK-293 line with an ATXN2-luciferase reporter) viability, CellTiter-Fluor protease fluorescence, 24 h; Potency, µM (doses to about 56.7 µM), usual class: cytotoxic; 0.49% of 400,000 active; AID 651635; further: nearly all actives have a fitted effect of over 40% in size
ATXN2 expr inh: inhibitors of ATXN2 expression. HEK-293 ATXN2-luciferase reporter, luminescence, 24 h. Potency, µM (series often up to 57 µM), inactives show top-dose activity change, negative = inhibition, actives largely listed as inhibitors. 0.72% of 360,000 active. AID 1745845; further: on the % scale 0 is the no-effect control and ±100 the full control effect; nearly all actives have a fitted effect of over 55% in size
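ATXN2-luciferase reporter cells (luciferase flanked by upstream and downstream ATXN2 gene portions) were treated 24 h at 37 °C with compounds at up to 57 uM. SteadyGlo luminescence gave expression; GF-AFC fluorescence gave viability.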
Nrf2 inh: blocks Nrf2 signaling. A549 ARE-Fluc reporter, luciferase luminescence, 18-24 h. Potency, µM (top dose mostly 46 µM), for the others: top-dose activity change, negative = inhibition, usual class: inhibitors. 2.1% of 360,000 active. AID 504444; further: on the % scale 0 is the no-effect control and ±100 the full control effect; nearly all actives have a fitted effect of over 60% in size
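Nrf2 activity is the BugLite luminescence, read 15 min after reagent at room temperature, following CellTiter-Fluor cytotoxicity readout (30 min, 37C). Compound titrations were applied for 18-24 h to 5000 A549 ARE_Fluc cells/well in 5% FBS OPTI-MEM.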
Nrf2 activator: Nrf2 pathway activation; AREc32 ARE-luciferase reporter (MCF7-derived line), luminescence, 24 h; Potency, µM (series often up to 46.1 µM), for the others: top-dose activation, usual class: activators; 0.31% of 410,000 active; AID 624171; further: % of control where 0% means no effect; nearly all actives have a fitted effect of over 65% in size
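Quantitative high-throughput format: AREc32 reporter cells, 1000 per well, received compound by pin transfer and were incubated 24 hr at 37 deg C, 5% CO2, before Steady-Glo luminescence detection.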
An asterisk follows results filed as active; i = inactive; ? = inconclusive; / = not tested or not shown; ! = a repeat was not active; [ ] = dose if it differs, or a comment. The call rests on the fitted dose curve; in most records, active means well fitted curve in the direction sought with a large enough effect; inconclusive means small, poorly fitted or top-dose-only effect, or another doubt; inactive means no such curve, though single readings can be large; an effect the other way counts as inactive or inconclusive. Potency means the concentration at half of the fitted maximal effect.

SMILES	A549 viability	ATXN viability	ATXN2 expr inh	Nrf2 inh	Nrf2 activator
CCOP(=S)(OCC)O/N=C(\C#N)c1ccccc1	/	i	20.1%	/	/
CCn1c(COc2cccc3ccccc23)nnc1SCC(N)=O	/	?	-13.0%	1.7%	-0.2%
Cc1cccn2c(=O)c(/C=C(\C#N)c3nc4ccccc4s3)c(Oc3ccc(F)cc3)nc12	-17.3%	?	0.0%	18.1%	3.4%
C[C@]12CC[C@H]3[C@@H](CCC4=CC(=O)CC[C@@H]43)[C@@H]1CC[C@@H]2OC(=O)CCC1CCCCC1	/	i	?	/	/
CCCCCCCCCC(CC)c1ccc(S(=O)(=O)O)cc1 (stereo not drawn)	/	31.6µM*	12.9%[116 µM]	/	/
COC1=CC(=O)O[C@@H](/C=C\c2ccccc2)C1	/	i	/	/	/
c1ccc(CCCN2CCN(CCOC(c3ccccc3)c3ccccc3)CC2)cc1	-7.7%	?	27.3µM*!	0.3%	-0.5%
CC(C)c1ccc2c(c1)C(N1CCNCC1)Cc1ccc(F)cc1S2 (stereo not drawn)	6.0%	?	?	1.4%	-3.1%
COc1cccc(CN(C)C[C@@H]2OCc3ccccc3-c3c(n(C)c4ccccc34)C(=O)N([C@@H](C)CO)C[C@H]2C)c1	/	28.2µM*	?	/	-5.2%
Cc1cc2nc(-c3cccc(Br)c3)c(Cc3cccc(Cl)c3)n2c(C)c1Br	/	i	2.3%	/	?
Cc1cc(C)cc(NC(=O)Cn2cc(C(=O)c3cccs3)c3ccccc32)c1	-17.2%	?	-32.3%	16.4µM*	-0.5%
CCC(=O)[C@@H](C)[C@@H](O)[C@H](C)C[C@@H](C)C1OC(=O)C[C@@]2(O)CC=C(C)C(O2)C(C)=CCCC[C@H](O[C@H]2C[C@@H](OC(N)=O)[C@H](O)[C@@H](C)O2)C=C[C@H](C)C[C@H]1C (stereo partly drawn)	/	14.1µM*	-54.3%	/	-0.5%
CCCCOc1ccc(CNC(=O)c2cc3n(n2)CCCN(Cc2ccc(C)cc2)C3=O)cc1	-19.6%	?	?	/	1.1%
CC(=O)N1c2ccc(S(=O)(=O)NCC3CCC(C(=O)Nc4cc(C)cc(C)c4)CC3)cc2CC1C (stereo not drawn)	-1.7%	/	/	20.6µM*	4.1%
c1ccc2c(CNC3CCCCCC3)c[nH]c2c1	5.4%	28.2µM*	20µM*	/	17.2%
O=C(CCC1N=C2c3ccccc3N=C(SCc3cccc(Cl)c3)N2C1=O)N1CCN(c2ccccc2)CC1 (stereo not drawn)	-16.4%	?	-13.4%	15.9%	4.7%
C[C@@H]1CN([C@H](C)CO)C(=O)c2c(c3ccccc3n2C)-c2ccccc2CO[C@@H]1CN(C)Cc1ccc(O)cc1	/	?	?	/	7.5%
Cn1cnc([N+](=O)[O-])c1Sc1ccc([N+](=O)[O-])cc1	?	?	8.2%	9.2µM*	17.7%
Cc1ccc(C)c(N2CCN(C(=O)CCS(=O)(=O)c3ccc4c(c3)oc(=O)n4C)CC2)c1	12.4%	i	-17.3%	20.6µM*!	0.1%
CN(C)NC(=O)CCC(=O)O	/	/	-7.0%	/	/
CC(Cc1ccccc1)NCCn1cnc2c1c(=O)n(C)c(=O)n2C (stereo not drawn)	/	i	1.4%[116 µM]	/	/
Cc1oc(-c2ccc(Cl)cc2)nc1CN1CCC(C(=O)NCCCN2CCN(c3cccc(Cl)c3)CC2)CC1	-8.9%	/	/	?	3.7%
CNc1cc(N2CCN(C)CC2)ccc1[N+](=O)[O-]	-29.4%	i	/	3.5%	3.1%
Fc1ccc(C(OCCN2CCCC2)c2ccc(Br)cc2)cc1 (stereo not drawn)	-2.1%	i	-23.3%	4.7%	11.8%
O=[N+]([O-])c1ccc(N2CCCC2)cc1N/N=C1\CN2CCC1CC2	9.2µM*	?	11.6%	-22.9%	2.0%
Cc1ccc(CN(C)C(=O)c2cccc(S(=O)(=O)N3CCN(c4ccccc4)CC3)c2)cc1	-7.6%	?	-24.5%	?	0.2%
CCC(=O)c1ccc(OCC(=O)N2CCN(CC(=O)Nc3ccccc3C(F)(F)F)CC2)cc1	-20.7%	i	-21.8%	16.4µM*	3.6%

Screening data (PubChem)
